As a reminder, the AC50 is the concentration giving half of the maximal activity seen.

Where “and” joins values, the source holds several entries; their conditions need not be identical. Equal entries are not always repeated. The source holds several records for some structures; these can differ, active in one and inactive in another. Calls of active or inactive are those of the source. The calls were made as follows: active = hit-call score of the fitted dose curve at least 0.9, where 1 is the maximum; inactive = score below 0.9.

Read-out in the experiment: Interleukin-8 (IL8), CXCL8 (gene 3576)
Put plainly: BSK_KF3CT_IL8: BioMAP Diversity Plus: KF3CT Assay for Interleukin-8 (IL8) Biomarker Activity (AID 2284254). The conditions noted are these: primary human keratinocytes with fibroblasts. The protocol: BSK_KF3CT is a cell-based, multiplexed-readout assay that uses keratinocytes and foreskin fibroblasts, a human skin primary cell co-culture, with measurements taken at 24 hours after chemical dosing in a 96-well plate.BSK_KF3CT_IL8 is an assay component measured in the BSK_KF3CT assay. It measures IL-8 antibody related to regulation of gene expression using ELISA technology.Data from the assay component BSK_KF3CT_IL8 was analyzed at the endpoint, BSK_KF3CT_IL8, in the positive analysis fitting direction relative to DMSO as the negative control and baseline of activity. Using a type of binding reporter, gain or loss-of-signal activity can be used to understand protein changes. To generalize the intended target to other relatable targets, this assay endpoint is annotated to the 'cytokine' intended target family, where the subfamily is 'interleukins'.
The levels of cell surface (or secreted, indicated by the prefix "s") biomarker endpoints were measured by ELISA. Overt cytotoxicity to cells in confluent adherent cultures (all systems other than the BT system) was assessed by measuring total protein levels using sulforhodamine B (SRB) staining in parallel cultures at the time of biomarker measurements, indicated as SRB endpoints. For proliferation assays for adherent cell types, individual cell types are cultured at sub-confluence and relative cell numbers quantified by SRB staining at time points optimized for each system (48 h: 3C and CASM3C systems; 72 h: BT and HDF3CGF systems; 96 h: SAg system). SRB was performed by staining cells with 0.1% SRB after fixation with 10% TCA and reading wells at 560 nm.Viability and proliferation of PBMC (T cells) was quantified by Alamar Blue reduction for the SAg and BT systems. For PBMC viability (referred to as PBMC Cytotoxicity within the assay endpoint names), cells were plated (75,000/well in a 96-well plate) and then chemical samples added for 1 h before addition of activators, SEB and TSST-1 (20 ng/mL final concentration each). Cells were incubated for 90 h. Then, Alamar Blue (20 uL/well) (Invitrogen, Cat DAL1100) was added for 6 h, and the plates were read with a fluorescence microplate reader at 546/580 nm (excitation/emission). For PBMC proliferation, cells were plated and activated as above but incubated for only 16 h prior to addition of Alamar Blue. Plates were read after 6 h.
Turning to `O=P(O)(O)CCC(F)(F)C(F)(F)C(F)(F)C(F)(F)C(F)(F)C(F)(F)F`, the outcome was inactive.

As to `Oc1ccc(Cc2ccccc2O)cc1`, the outcome was inactive.

Consider `O=C1NS(=O)(=O)c2ccccc21`, for which the result was inactive.

Take `CCCCCCCCCCCC`: the AC50 was 20 µM (active) and 27.3 µM (active).

Regarding `CN(Cc1cnc2nc(N)nc(N)c2n1)c1ccc(C(=O)N[C@@H](CCC(=O)O)C(=O)O)cc1`, the result was inactive.

Turning to `O=C(O)C(F)(F)OC(F)(F)C(F)(F)OC(F)(F)C(F)(F)OC(F)(F)C(F)(F)C(F)(F)C(F)(F)F`, the result was inactive.

Take `O=C(O)CCC(F)(F)C(F)(F)C(F)(F)C(F)(F)C(F)(F)F`: the outcome was inactive.

Consider `O=C(CC(=O)C(F)(F)C(F)(F)C(F)(F)F)c1cccs1`, for which the result was inactive.

As to `O=C(O)CCC(F)(F)C(F)(F)C(F)(F)C(F)(F)C(F)(F)C(F)(F)F`, the outcome was inactive.

On to `CN(CCO)S(=O)(=O)C(F)(F)C(F)(F)C(F)(F)C(F)(F)C(F)(F)C(F)(F)C(F)(F)C(F)(F)F`, for which the AC50 is 1.42 µM (active) and the outcome was inactive.

Turning to `OCC(F)(F)C(F)(F)C(F)(F)C(F)(F)C(F)(F)C(F)(F)C(F)(F)C(F)(F)C(F)(F)C(F)(F)C(F)(F)F`, the result was inactive.

As to `C=CC(=O)OCCC(F)(F)C(F)(F)C(F)(F)C(F)(F)C(F)(F)C(F)(F)C(F)(F)C(F)(F)F`, the outcome was inactive and the AC50 was 16.9 µM (active).

Consider `Oc1c(Cl)cc(Cl)cc1Sc1cc(Cl)cc(Cl)c1O`, for which the result was inactive.

As to `O=P(O)(O)CCC(F)(F)C(F)(F)C(F)(F)C(F)(F)C(F)(F)C(F)(F)C(F)(F)C(F)(F)F`, the outcome was inactive.

Take `O=S(=O)(O)C(F)(F)C(F)(F)C(F)(F)C(F)(F)C(F)(F)C(F)(F)C(F)(F)C(F)(F)C(F)(F)C(F)(F)F`: the result was inactive.

The values are drawn from PubChem BioAssay (EPA / NIEHS).
